# Experimental data taken from PubChem BioAssay (NCI).
# This is part of a sample that, as a whole, favours compounds with a hit. Of some 83,000 tested, about 20% had one in any assay.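 A percent growth of 40 corresponds to 60% growth inhibition; 0 means no net growth; -100 means all cells died. Active threshold: below 10.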 Unmarked numbers belong to inactive results. Active and inactive are the calls of the source.
# System: HL-60(TB) leukemia
# Experiment: NCI-60 one-dose screen, 48 h (100 = growth as untreated, 0 = no growth, -100 = all killed)
# Details: 10 µM unless noted
row,SMILES,growth
1,O=S(=O)(Nc1ccsc1-c1nc(-c2ccccc2)no1)c1cc(Cl)cc(Cl)c1,119%
2,Cc1ccc2nc(SCn3nnc4ccccc4c3=O)[nH]c2c1,80.3%
3,Cc1nc2ccccc2c(/C=C/c2ccc(F)cc2)c1C(N)=O,81.1%
4,CC(=O)C1CCC(C)=CC1=O (stereo not given),119%
5,N#Cc1c(-c2ccc(F)cc2)c(C#N)c2c(C#N)c(N)nn2c1N,99.7%
6,O=C(c1ccccc1)N1N=C(c2ccc(-n3ccc(C(F)(F)F)n3)c(F)c2)CC1c1ccc[nH]1 (stereo not given),101%
7,Cc1cc(NN=C(c2ccc(O)cc2)c2ccc(O)cc2)c([N+](=O)[O-])cc1[N+](=O)[O-],66.9%
8,C=CCn1cc(-c2nc3ccccc3s2)c2cc(-c3ccc4c5c(cccc35)C(=O)N(CCN3CCNCC3)C4=O)ccc21,103%
9,O=C(c1ccc(F)cc1)C1CCN(CCn2c(=O)[nH]c3ccccc3c2=O)CC1,97.3%
10,C=C1C(=O)O[C@H]2[C@H]1CC/C(COC(=O)/C=C\C(=O)NCc1ccc(Cn3c(=O)sn(CCCCC)c3=O)cc1)=C\CC[C@@]1(C)O[C@@H]21,-17.6% (active)
11,CCOc1nc(-c2ccccc2)cc2c(O)c(-c3nnco3)[nH]c(=O)c12,34.6%
12,Cc1ccc(C)c(S(=O)(=O)NC2c3ccccc3Oc3ccccc32)c1,86.9%
13,COc1ccc(C2CC(c3ccc(Nc4nc(Nc5ccc(F)cc5)nc(Nc5ccc(F)cc5)n4)cc3)=NN2C(C)=O)cc1 (stereo not given),17.1%
14,CCN(CC)c1ccc(Nc2ccc(CC(=O)c3ccccc3)cc2)cc1,97.9%
15,O=C1NC(=C(Cl)Cl)/C(=N\S(=O)(=O)NCc2ccccc2)N1,97%
16,O=C1C(=O)c2ccccc2C(O)=C1CCCc1ccc(C2CCCCC2)cc1,30.6%
17,CC(=O)[C@@H]1CC[C@]2(C(N)=O)CC[C@]3(C)[C@H](CC[C@@H]4[C@@]5(C)CCCNC(C)(C)[C@@H]5CC[C@]43C)[C@@H]12,91%
18,O=C(CCl)N1c2cccc3cccc(c23)N(C(=O)CCl)C1c1cn(-c2ccccc2)nc1-c1cccc([N+](=O)[O-])c1,27.7%
19,CCCCCCc1cc(N=Nc2ccc(S(=O)(=O)Nc3cc(C)nc(C)n3)cc2)c(O)cc1O,94.4%
20,Clc1ccc(C2=Nn3c(nnc3-c3cc(Cl)cc(Cl)c3Cl)SC2)cc1,-15% (active)

row,SMILES,growth
1,CSc1cccc(NC(=O)Nc2nc3c(C)cccc3s2)c1,85.8%
2,COc1ccc2c(=O)c(OC)c(-c3cc(OC)c(OC)c(OC)c3)oc2c1,85.1%
3,C#CCOc1ccc(C2=NN(CCCC)C3N=C(Cl)c4ncn(CCCC)c4N23)cc1OCC#C (stereo not given),99.4%
4,c1ccc([P+](CCCc2n(Cc3ccc4ccccc4c3)c3ccccc3[n+]2Cc2ccc3ccccc3c2)(c2ccccc2)c2ccccc2)cc1,22.6%
5,Cc1ccc(N=c2nc3sc4c(C)ccc(C)c4n3c(N)c2C#N)cc1,108%
6,CCCn1nc(-c2ccccc2)c2c(-c3ccccc3)onc2c1=O,69.6%
7,COc1ccc(C(=O)c2sc3nc(-c4cccs4)ccc3c2N)cc1OC,23.3%
8,COc1cnc2c(c1)C(=O)c1c-2n(CCCNCCN2CCOCC2)c(=O)c2cc([N+](=O)[O-])ccc12,-15.7% (active)
9,NS(=O)(=O)c1ccc(CCN2C(=O)C3C(C2=O)C2(Cl)C(Cl)=C(Cl)C3(Cl)C2(Cl)Cl)cc1 (stereo not given),78.4%
10,Cc1cccc(CC(=O)c2ccccc2)n1,86.9%
11,C=C1C(=O)O[C@H]2[C@H]1CC/C(Cn1cc(CCC)nn1)=C\CC[C@@]1(C)O[C@@H]21,-13.9% (active)
12,CC(C)n1nc(C#Cc2cccc(O)c2)c2c(N)ncnc21,-57.9% (active)
13,COc1ccc(/C=C(\C#N)n2nnc3cc(F)c(F)cc32)c(OC)c1OC,10.4%
14,CCOC(=O)CC1CSC(N/N=C/c2ccc(-n3cccn3)cc2)=N1 (stereo not given),94%
15,Cc1ccc(N(CC(=O)Nc2ccc(S(=O)(=O)N3CCC(N4CCCC4)CC3)cc2)S(=O)(=O)c2ccc(Cl)cc2)cc1,-51.5% (active)
16,CCCCCCCCCCCC[S+](C)CC(=O)[O-] (stereo not given),20.3%
17,[2H]C([2H])([2H])Oc1ccc(F)cc1/C=C/C(=O)/C=C(/C=C/c1cc(F)ccc1OC([2H])([2H])[2H])OB(F)F,30.1%
18,O=C(O)c1cccc(S(=O)(=O)c2ccccc2)c1,92%
19,C/C=C/C/C=C/[C@H](C)C[C@H](O)[C@@H]1C[C@@H]2O[C@H]2/C=C/[C@H](O)[C@@H](O)/C=C/C[C@H](C)CC(=O)O1,76.6%
20,COc1ccc(-c2cc(-c3ccc(Nc4nc(Nc5ccccc5)nc(Nc5ccc(Cl)cc5)n4)cc3)nc(N)c2C#N)cc1,33.1%
